High-throughput results as filed in PubChem BioAssay.
NRP1-CendR mod – modulators of CendR peptide binding to NRP-1, primary screen, biochemical, fluorescence polarization, uHTS | Neuropilin-1 (Homo sapiens), O14786 | FAM-RPARPAR peptide binding to NRP-1 | inhibition, % at 25 µM | 360,000 tested, 0.85% active | AID 602438, 2012;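 active = inhibition or corrected inhibition above about 18%, plus a signal ratio from 0.5 to 1.5, limit read from the data, passing the limit was not always enough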
APOBEC3G inh – APOBEC3G DNA deaminase inhibitors, primary screen, biochemical, fluorescence, single-stranded DNA substrate, uHTS. 330,000 tested, 0.28% active. recombinant A3G, ssDNA deamination FAM/TAMRA fluorescence. DNA dC->dU-editing enzyme APOBEC-3G (Homo sapiens), Q9HC16. inhibition, % at 20 µM. AID 493012, 2011;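 active = inhibition of at least 40% at 20 µM, with no more than 30% in the related APOBEC3A deaminase screen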
beta cell repl – inducers of MIN6 beta-cell proliferation, primary screen, ATP luminescence, uHTS | 330,000 tested, 0.29% active | proliferation, % at 10 µM | MIN6 cells proliferation, ATPlite luminescence, 48 h; cells starved in 0.2% serum; 100% = growth in 10% serum;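 active = compounds whose signal lies at least 3.5 SD above the mean of all wells on their plate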
VLA-4 inh – inhibition in human VLA-4 binding assay, primary screen, VLA-4 allosteric modulator project, MLPCN library, flow cytometry, VLA-4 expressing cells | 330,000 tested, 0.2% active | ligand binding flow cytometry | Integrin alpha-4 (Homo sapiens), P13612 | inhibition, % (about 7 µM as worked out from the volumes in the protocol) | AID 2557, 2010; in the data active = inhibition above about 50%
APOBEC3A inh – APOBEC3A ssDNA deaminase inhibitors, primary screen, selectivity assay for APOBEC3G inhibitor project, biochemical, FAM/TAMRA oligo cleavage fluorescence. recombinant A3A, FAM/TAMRA ssDNA deamination fluorescence. inhibition, % at 20 µM. DNA dC->dU-editing enzyme APOBEC-3A (Homo sapiens), P31941. 330,000 tested, 0.41% active. AID 493011, 2011;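 active = at least 40% inhibition at 20 µM here, with at most 30% in a related deaminase screen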
Each line names hits and unclear results; the compound was inactive in the other large screens. Rows were chosen to be rich in hits. Some 1.8% of all compounds tested hit in one or more screens of this group.

NS(=O)(=O)c1ccc(CCNC(=O)COC(=O)C2CCC2)cc1	none
NC(=O)C1CCN(c2nc(-c3ccc(F)cc3)cs2)CC1	none
O=C(NCc1ccccc1)C1=C[C@@H](C2CC2)C[C@@H](OCc2ccc(CO)cc2)O1	none
COc1cccc(CNC(=O)CCC2CCCN(C(=O)c3cccc(Cl)c3)C2)c1 (centres undefined)	none
Cc1ccc2c(c1)C(c1ccncc1)=NNC(c1ccc(F)cc1)=N2	NRP1-CendR mod 36
CC(C)C[C@@H](CSc1ccc(Br)cc1)N1CCN(C)CCC1=O	none
COC(=O)c1ccccc1NC(=O)c1cc2ccccc2o1	none
O=C(COC(=O)c1cccc(-n2cnnn2)c1)c1ccc(F)c(F)c1	none (no result: APOBEC3G inh, beta cell repl, VLA-4 inh, APOBEC3A inh)
C/C(=C\c1ccccc1)C(=O)N1CCN(c2cccc(C(F)(F)F)c2)CC1	NRP1-CendR mod 29.4
Cc1cc(O)c(-c2cc(O)c(C)cc2O)cc1O	APOBEC3G inh 86
S=C(NCC1CCCO1)Nc1ccccc1 (centres undefined)	NRP1-CendR mod 21
O=C(/C=C/c1ccco1)N/C(=C\c1ccccc1)C(=O)NCCc1nc2ccccc2[nH]1	NRP1-CendR mod 40
COc1ccc(CNS(=O)(=O)c2ccc(C)cc2)cc1	NRP1-CendR mod 28.4
CC1=C/C(=C(\c2cc(C)c(O)c(Br)c2)c2ccccc2S(=O)(=O)O)C=C(Br)C1=O	NRP1-CendR mod 46.4
Clc1ccccc1-c1ccc2ncnc(NCc3ccc4c(c3)OCO4)c2c1	NRP1-CendR mod 22.3
CCn1nc(C(=O)OCC(=O)NCCN2C(=O)CSC2=O)c2ccccc2c1=O	NRP1-CendR mod 38
COc1cc(Br)cc(Br)c1OCC(=O)N/N=C/c1c(C)n(C)n(-c2ccccc2)c1=O	none
Cc1onc(-c2c(Cl)cccc2Cl)c1C(=O)NCCCN1CCOCC1	none
COc1ccc(-c2noc(-c3ccccc3C(=O)N3CCOCC3)n2)cc1	NRP1-CendR mod 26
O=C(CCc1nnc2n(CCc3ccccc3)c(=O)c3ccccc3n12)NCCCN1CCCCC1	none
COCC1CCCCN1C(=O)c1ccc2nc(Cc3ccc(OC)c(OC)c3)oc2c1 (centres undefined)	none
COc1ccc(/C=C/C(=O)NCC(=O)N/N=C/c2ccc(OC)cc2)cc1	NRP1-CendR mod 20
COC(CN(C)C(=O)c1ccc2c(c1)NC(=O)c1ccccc1S2)OC	none
Cc1ccc(S(=O)(=O)N2CCCN(C(=O)c3ccc(-n4cccn4)cc3)CC2)cc1	none
Cc1ccc(NC(=S)NCc2ccc(Cl)cc2)c(OC(F)F)c1	none
Nc1cc(C(=O)O)c(N)c2c1C(=O)c1ccccc1C2=O	NRP1-CendR mod 57.2
COCCSc1nc2c(c(=O)[nH]c(=O)n2C)n1CCCc1ccccc1	none
CC1(C2CC2)NC(=O)N(CC(=O)Nc2ccccc2C#N)C1=O (centres undefined)	none (no result: VLA-4 inh)
COC(=O)COc1ccc(C(=O)Cn2c(NCCCO)nc3ccccc32)cc1	none
COc1ccc(Cl)cc1NC(=O)Cn1c(=O)oc2ccccc21	none
OC(CN1CCN(c2ccccc2)CC1)Cn1c2ccccc2c2ccccc21 (centres undefined)	NRP1-CendR mod 25
Cc1ccc(F)cc1NC(=O)COC(=O)C1CC2CCCC(C1)C2=O (centres undefined)	NRP1-CendR mod 30 (no result: APOBEC3G inh, beta cell repl, VLA-4 inh, APOBEC3A inh)
CC(OC(=O)CCSc1ccccc1)C(=O)Nc1ccc(S(N)(=O)=O)cc1 (centres undefined)	none
Cc1ccc2cc(CN(c3ccccc3C)S(=O)(=O)c3ccccc3)c(=O)[nH]c2c1	NRP1-CendR mod 25
CN(Cc1ncc[nH]1)C(=O)CC1C(=O)NCCN1Cc1c(F)cccc1Cl (centres undefined)	NRP1-CendR mod 23
CCCCc1nnc(NC(=O)CN2C(=O)c3ccccc3C2=O)s1	none
C[C@@H]1CN=C2N(CCNC(=O)CCC3CCCCC3)[C@H](Cc3ccc(O)cc3)CN21	none
CN(C1=C(NC(=O)c2ccccc2)C(=O)c2ccccc2C1=O)C1CCS(=O)(=O)C1 (centres undefined)	NRP1-CendR mod 45
COc1ccc(C(=O)COC(=O)C(CCSC)NS(=O)(=O)c2ccc(Cl)cc2)cc1 (centres undefined)	NRP1-CendR mod 26 (no result: APOBEC3G inh, beta cell repl, APOBEC3A inh)
COc1ccc(CN2C(=O)CCC2(C)c2nnnn2-c2c(C)cccc2C)cc1 (centres undefined)	NRP1-CendR mod 23 (no result: APOBEC3G inh, beta cell repl, VLA-4 inh, APOBEC3A inh)
COc1ccc(CNC(=O)C2CCC(CNS(=O)(=O)c3cccs3)CC2)cc1 (centres undefined)	none
Cc1ccccc1-c1cc2nc(NCCOc3ccccc3Cl)n(C)c(=O)c2s1	none (no result: APOBEC3G inh, beta cell repl, VLA-4 inh, APOBEC3A inh)
CC(C)C[C@@H](CSc1ccc(Br)cc1)N1CCN(CC(C)C)CCC1=O	NRP1-CendR mod 21.2 (no result: VLA-4 inh)
COC(=O)c1ccn(C(=O)c2ccc(Cl)cc2)n1	NRP1-CendR mod 28
CCN1C(=O)/C(=C\c2cn(-c3ccccc3)nc2-c2cccnc2)SC1=S	NRP1-CendR mod 36 (no result: APOBEC3G inh, beta cell repl, VLA-4 inh, APOBEC3A inh)
N#CCCOC1(C#CCN2CCCC2)CCCCC1	none
O=C(CSc1ncccn1)NC(=O)Cc1ccccc1	none
CCN(CC)CCCN1C=C2C(=O)C(C)(OC(=O)C3CCCC3)C(=O)C(c3ccccc3)=C2C=C1CCCC(=O)OC (centres undefined)	NRP1-CendR mod 35.6
CC(C)CN(C(=O)c1cc(=O)[nH]c2ccccc12)c1c(N)n(Cc2ccccc2)c(=O)[nH]c1=O	none
Cc1ccc2c(c1)cc(C(=O)NCc1ccccc1)n2C	none
Cc1ccc(O)c(-c2cc(C(=O)Nc3ccc(S(=O)(=O)Nc4nc(C)cc(C)n4)cc3)[nH]n2)c1	NRP1-CendR mod 29
CCOC(=O)c1cc2c(=O)n3ccccc3nc2n(CC2CCCO2)c1=NC(C)=O (centres undefined)	none
Cn1cnnc1SCC(=O)NC1CCCCC1	none
Cc1cccc(NS(=O)(=O)c2ccc(C(=O)N3CCC3)cc2)c1C	none
CCCCC1=CC2=C(c3ccco3)C(=O)C(C)(OC(=O)c3ccc(OC)cc3)C(=O)C2=CN1CCOC (centres undefined)	NRP1-CendR mod 28.5
COc1ccc(OC)c(NC(=O)CSC2=NN3CCCC(=O)N=C3S2)c1	none
COc1ccccc1C(=O)N/C(=C\c1cn(S(=O)(=O)N(C)C)c2ccccc12)C(=O)NCCCN1CCOCC1	NRP1-CendR mod 44
O=C(Nc1ccc(S(=O)(=O)Nc2ccccn2)cc1)c1ccc(Cl)cc1Cl	none
CC(C(=O)N1CCN(c2ccc(Cl)cc2)CC1)c1ncc(C(F)(F)F)cc1Cl (centres undefined)	NRP1-CendR mod 47.4
CCCCC(C(=O)O)C(C)CC(=O)Nc1ccn(-c2ccccc2)n1 (centres undefined)	NRP1-CendR mod 45
